Laboratory results taken from PubChem BioAssay AID1159580 (chemical genetic matrix, 2015).
“And” between values parts separate entries of the source, which are not always exact repeats. Identical values can stand only once. The campaign covered roughly 5,500 compounds. About 2,000 (36%) were called active. Inconclusive results (about 18%) are left out. No stated cut-off is given here; in the data, active means normalized growth mostly below about 0.91 (no sharp cut-off); inconclusive means no clear call, values can overlap the other calls; inactive means mostly above about 0.92. This is one part of the list.

Test: chemical genetic growth profiling, strain panel (AID 1159580);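 further: tested at 20 µM; growth read once vehicle control cultures reached saturation at 30 °C; 1 = growth at the plate median or of vehicle wells; lower values mean less growth of the strain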
Settings: S. cerevisiae deletion strains, growth OD

Measured: normalized growth

COc1ccc2c3c1O[C@H]1C[C@@H](O)C=C[C@@]31CCN(C)C2
inactive: locus YAL013W, strain DEP1, active compounds read low 1.01 | locus YAL021C, strain ccr4, active compounds read low 1.02 | locus YAL026C, strain drs2, active compounds read low 0.993 | locus YAL030W, strain snc1, active compounds read low 0.984 | locus YBL061C, strain skt5, active compounds read low 0.994 | locus YBR009C, strain hhf1, active compounds read low 1.01 | locus YBR021W, strain FUR4, active compounds read low 0.999 | locus YBR023C, strain chs3, active compounds read low 0.992 | locus YBR171W, strain sec66, active compounds read low 1.01 | locus YBR229C, strain ROT2, active compounds read low 1 | locus YBR231C, strain swc5, active compounds read low 0.984 | locus YBR279W, strain paf1, active compounds read low 0.992 | locus YCL011C, strain gbp2, active compounds read low 0.998 | locus YCL016C, strain dcc1, active compounds read low 0.999 | locus YCL029C, strain bik1, active compounds read low 1.02 | locus YCL061C, strain MRC1, active compounds read low 1.02 | locus YCL069W, strain vba3, active compounds read low 1 | locus YCR088W, strain abp1, active compounds read low 1 | locus YDL005C, strain med2, active compounds read low 0.995 | locus YDL035C, strain GPR1, active compounds read low 1.01 | locus YDL040C, strain nat1, active compounds read low 1 | locus YDL074C, strain BRE1, active compounds read low 1 | locus YDL101C, strain DUN1, active compounds read low 0.996 | locus YDL134C, strain PPH21, active compounds read low 1.01 | locus YDL185W, strain tfp1, active compounds read low 1.02 | locus YDL192W, strain arf1, active compounds read low 1.01 | locus YDR001C, strain nth1, active compounds read low 0.998 | locus YDR069C, strain doa4, active compounds read low 0.997 | locus YDR101C, strain arx1, active compounds read low 1.01 | locus YDR137W, strain rgp1, active compounds read low 1.03 | locus YDR150W, strain NUM1, active compounds read low 1.01 | locus YDR159W, strain sac3, active compounds read low 0.935 | locus YDR162C, strain NBP2, active compounds read low 0.97 | locus YDR195W, strain ref2 0.946 | locus YDR297W, strain sur2, active compounds read low 1.01 | locus YDR318W, strain mcm21, active compounds read low 1.05 | locus YDR334W, strain swr1, active compounds read low 0.994 | locus YDR335W, strain msn5, active compounds read low 1.02 | locus YDR388W, active compounds read low 1.01 | locus YDR392W, strain spt3, active compounds read low 1.05 | locus YDR502C, strain sam2, active compounds read low 1.01 | locus YEL003W, strain gim4, active compounds read low 0.985 | locus YEL037C, strain rad23, active compounds read low 1 | locus YEL061C, strain CIN8 (second series), active compounds read low 1.01 | locus YEL061C, strain CIN8, active compounds read low 1.01 | locus YER015W, strain faa2, active compounds read low 0.993 | locus YER016W, strain bim1, active compounds read low 1.01 | locus YER110C, active compounds read low 1.02 | locus YER111C, strain swi4, active compounds read low 0.997 | locus YER155C, strain BEM2 (second series), active compounds read low 1.01 | locus YER155C, strain BEM2, active compounds read low 0.998 | locus YER167W, strain BCK2, active compounds read low 1.03 | locus YFR010W, strain ubp6, active compounds read low 0.986 | locus YGL078C, strain dbp3, active compounds read low 0.992 | locus YGL086W, strain mad1, active compounds read low 1.04 | locus YGL167C, strain pmr1, active compounds read low 0.997 | locus YGL173C, strain kem1, active compounds read low 0.997 | locus YGL227W, strain vid30, active compounds read low 0.997 | locus YGL240W, strain doc1, active compounds read low 0.999 | locus YGL248W, strain PDE1, active compounds read low 1.01 | locus YGL253W, strain hxk2, active compounds read low 1.01 | locus YGR078C, strain PAC10, active compounds read low 0.981 | locus YGR135W, strain pre9, active compounds read low 1 | locus YGR229C, strain SMI1, active compounds read low 0.981 | locus YGR252W, strain gcn5, active compounds read low 1.08 | locus YHR013C, strain ard1, active compounds read low 1.01 | locus YHR027C, strain rpn1, active compounds read low 1 | locus YHR030C, strain SLT2, active compounds read low 1.01 and 0.985 | locus YHR079C, strain IRE1 (second series), active compounds read low 1.02 | locus YHR079C, strain IRE1, active compounds read low 0.989 | locus YHR094C, strain hxt1, active compounds read low 1.01 | locus YHR129C, strain ARP1, active compounds read low 1.01 | locus YHR142W, strain chs7, active compounds read low 0.982 | locus YHR200W, strain rpn10, active compounds read low 1.02 | locus YIL066C, strain RNR3, active compounds read low 1.01 | locus YIL073C, strain SPO22, active compounds read low 1.04 | locus YIL125W, strain kgd1, active compounds read low 1.01 | locus YIR030C, strain dcg1, active compounds read low 1.02 | locus YJL092W, strain hpr5, active compounds read low 1 | locus YJL095W, strain BCK1 (second series), active compounds read low 1.01 | locus YJL095W, strain BCK1, active compounds read low 1.01 and 0.995 | locus YJL115W, strain asf1, active compounds read low 1.01 | locus YJL129C, strain trk1, active compounds read low 0.983 | locus YJL134W, strain LCB3, active compounds read low 1.01 | locus YJL154C, strain vps35, active compounds read low 1.01 | locus YJL164C, strain tpk1, active compounds read low 1 | locus YJL166W, strain qcr8, active compounds read low 1.01 | locus YJL168C, strain set2, active compounds read low 1.01 | locus YJL187C, strain SWE1 (second series), active compounds read low 1 | locus YJR043C, strain POL32, active compounds read low 1.03 | locus YJR066W, strain TOR1, active compounds read low 0.935
